Compounds with a hit are over-represented: about 2.4% of the library has one in this group of screens.
p53ts 39C tox: kills p53ts cells at the nonpermissive temperature | H1299-p53A138V viability at 39C, ATP luminescence, 24 h | Potency, µM (top dose mostly 46.1 µM), actives largely listed as cytotoxic | 130,000 compounds, 1.5% hits; further: nearly all actives have a fitted effect of over 55% in size
Luciferase inh: inhibitors of firefly luciferase; 72,000 compounds, 2.2% hits; P08659; AID 411; purified firefly luciferase, luminescence, 8 min; Potency, µM (titrated, usually from 57.1 µM), most hits filed as inhibitors; further: nearly all actives have a fitted effect of over 40% in size
Target sequence (P08659 whole entry, looked up): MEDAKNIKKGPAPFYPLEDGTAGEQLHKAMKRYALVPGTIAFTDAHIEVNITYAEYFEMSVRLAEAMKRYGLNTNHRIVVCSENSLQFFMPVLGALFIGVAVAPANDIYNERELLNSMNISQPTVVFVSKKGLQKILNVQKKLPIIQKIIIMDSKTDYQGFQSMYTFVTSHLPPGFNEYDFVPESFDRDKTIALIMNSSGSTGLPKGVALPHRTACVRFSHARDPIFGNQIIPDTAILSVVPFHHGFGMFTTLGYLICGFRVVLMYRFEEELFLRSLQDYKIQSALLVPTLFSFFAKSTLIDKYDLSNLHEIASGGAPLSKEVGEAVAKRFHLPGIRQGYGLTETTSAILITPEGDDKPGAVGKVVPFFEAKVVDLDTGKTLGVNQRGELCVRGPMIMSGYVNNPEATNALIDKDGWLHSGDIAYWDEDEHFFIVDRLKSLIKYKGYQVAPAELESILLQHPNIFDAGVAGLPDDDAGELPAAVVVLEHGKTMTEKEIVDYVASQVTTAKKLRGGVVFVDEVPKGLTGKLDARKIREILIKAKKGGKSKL
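Compounds were tested as concentration series (qHTS) against purified P. pyralis luciferase with luciferin and 10 uM ATP in 50 mM imidazole pH 7.2, 50 mM KCl, 7 mM MgCl2, 0.01% Tween 20, 0.05% BSA. Luminescence was read after 8 min at ambient temperature.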
p53ts 32C kill: kills p53ts cells at the permissive temperature | H1299-p53A138V at 32C, ATP luminescence viability, 24 h | Potency, µM (doses to about 46.1 µM), hits mostly cytotoxic | 130,000 compounds, 0.93% hits | AID 924; further: nearly all actives have a fitted effect of over 55% in size
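Cells: H1299 p53ts (A138V), 600/well, pre-incubated 16–30 h at 37C. Cpd up to 46 uM, 24 h, 32C. Readout: ATPlite luminescence, 20 min RT. Normalization: DMSO vs tamoxifen 100 uM. AC50 by Hill equation.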
Peg3 imprint: inducers of genomic imprint erasure in mouse ES cells | AID 1948 | mouse ES Peg3-LacZ reporter, beta-gal luminescence, 40 h | Potency, µM (doses to about 60.7 µM), most hits filed as activators | 110,000 compounds, 0.02% hits
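Imprint erasure is scored as LacZ activity from the silenced maternal Peg3 allele in feeder-free female ES cells cultured 40 h with LIF. Luminescence is normalized to in-plate negative controls and fitted to the Hill equation.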
IkB sig inh: IkB pathway inhibition in ABC-DLBCL cells; ABC-DLBCL IkBa-CBG/CBR dual luciferase ratio, 4 h; response scale: scaled: untreated 0%, proteasome inhibitor 100%; Potency, µM (top dose mostly 57.1 µM); 110,000 compounds, 0.04% hits; active means well fitted curve in the direction sought with a large enough effect in the signal ratio, not every such curve was filed as active; inconclusive means small, poorly fitted or top-dose-only effect, or a change in a side signal; the % refers to the signal ratio;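 further: the direction sought is a rising ratio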
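Curves were fitted separately to fusion (green), unfused (red) and ratio luminescence, then classed by r2, magnitude and activity. Cells: OCI-Ly3, 4 h compound plus doxycycline at 37C; 10 uM MG-132 defined full response.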
A number is an active result; [ ] = dose if it differs, or a comment. Unless noted, the call rests on the fitted dose curve; in most records, active means well fitted curve in the direction sought with a large enough effect; inconclusive means small, poorly fitted or top-dose-only effect, or another doubt; inactive means no such curve, though single readings can be large; an effect the other way counts as inactive or inconclusive.

`OC[C@@H]1O[C@@H](n2cnc3cncnc32)[C@@H](O)[C@H]1O` gave p53ts 39C tox inactive, Luciferase inh inactive, p53ts 32C kill inactive and IkB sig inh inactive.
Screening Cc1cnc(NC(=O)CSc2nnc(-c3ccccc3)o2)s1 returned p53ts 39C tox 10µM, Luciferase inh inactive, p53ts 32C kill inconclusive, Peg3 imprint inactive and IkB sig inh inconclusive.
For COc1ccc2c(c1)S/C(=C\C(=O)c1ccncc1)N2C the results were p53ts 39C tox inconclusive, Luciferase inh 5µM, p53ts 32C kill inactive, Peg3 imprint inactive and IkB sig inh inactive.
For COc1ccc(CNc2nc(-c3ccc(N(C)C)cc3)nc3ccccc23)c(OC)c1 the results were p53ts 39C tox 16µM, Luciferase inh inactive[2.29 µM], p53ts 32C kill 13µM, Peg3 imprint inactive and IkB sig inh inactive[11.4 µM].
`COCc1nn2cc(-c3ccc(C)cc3)nc2s1` gave p53ts 39C tox 13µM, p53ts 32C kill 10µM, Peg3 imprint inactive[10.9 µM] and IkB sig inh inactive.
Screening COc1ccc(-c2cnn3c(C)cc(C)nc23)cc1OC returned p53ts 39C tox inactive, p53ts 32C kill inactive, Peg3 imprint inactive[10.9 µM] and IkB sig inh inactive.
Screening Cc1ccc(Nc2nc3nonc3nc2Nc2cccc(C(F)(F)F)c2)cc1Cl returned p53ts 39C tox 10µM, p53ts 32C kill 12.6µM, Peg3 imprint inactive[10.9 µM] and IkB sig inh inconclusive.
COc1ccc(NC(=O)Cn2c(=O)n(-c3ccc(Cl)cc3)c(=O)c3c(C)c(C(=O)N(C)C)sc32)cc1Cl was read as p53ts 39C tox inactive, p53ts 32C kill inactive, Peg3 imprint inactive[10.9 µM] and IkB sig inh inactive.
`CCOc1cc(S(=O)(=O)n2c(C)nc3ccccc32)ccc1F` gave p53ts 39C tox inactive, Luciferase inh inactive, p53ts 32C kill inactive, Peg3 imprint inactive and IkB sig inh inactive.
For COc1ccc(Cn2c(SCC(N)=O)nc3c(sc4ccccc43)c2=O)cc1 the results were p53ts 39C tox 13µM, p53ts 32C kill inactive, Peg3 imprint inactive[10.9 µM] and IkB sig inh inconclusive.
Screening N#CC1=C(N)NC(SCc2ccccc2)=C(C#N)C12CCCCC2 returned p53ts 39C tox inactive, Luciferase inh inactive, p53ts 32C kill inactive, Peg3 imprint inactive and IkB sig inh inconclusive.
For CCc1cccc(C)c1Nc1c(-c2ccc(SC)cc2)nc2sccn12 the results were p53ts 39C tox inactive, p53ts 32C kill inactive, Peg3 imprint inactive[10.9 µM] and IkB sig inh inactive.
COc1ccccc1CNc1nc(-c2ccccc2CN(C)C)nc2ccccc12 was read as p53ts 39C tox 16µM, Luciferase inh inactive[2.29 µM], p53ts 32C kill inactive, Peg3 imprint inactive and IkB sig inh inactive[11.4 µM].
`CC(C)(C)c1ccc(-c2nnc(SCC(=O)O)n2N)cc1` gave p53ts 39C tox inconclusive, Luciferase inh 15.8µM, p53ts 32C kill inconclusive, Peg3 imprint inactive and IkB sig inh inactive.
COc1cc(/C=C/C(=O)N2CCC=CC2=O)cc(OC)c1OC was read as p53ts 39C tox inconclusive, p53ts 32C kill 3.2µM and Peg3 imprint inactive.
For COc1ccc2cc(C(=O)CCC(=O)O)ccc2c1 the results were p53ts 39C tox inactive[9.22 µM], Luciferase inh inconclusive, p53ts 32C kill inactive[9.22 µM], Peg3 imprint inactive[10.9 µM] and IkB sig inh inactive[11.4 µM].
Screening COc1ccc(S(=O)(=O)Nc2cccc(-c3ccc(N4CCCC4)nn3)c2)cc1OC returned p53ts 39C tox inactive, p53ts 32C kill inactive, Peg3 imprint inactive[10.9 µM] and IkB sig inh inconclusive.
N#C/C(=C/c1ccc(N2CCOCC2)o1)c1nc2ccccc2[nH]1 was read as p53ts 39C tox inconclusive and p53ts 32C kill 16µM.
O=C(O)CCCSc1ccccc1 was read as p53ts 39C tox inactive[9.22 µM], Luciferase inh inactive[11.4 µM], p53ts 32C kill inactive[9.22 µM], Peg3 imprint inactive[10.9 µM] and IkB sig inh inactive[11.4 µM].
For COc1cccc(CNC(=O)c2cc3c(=O)n(Cc4cccnc4)ccc3nc2C)c1 the results were p53ts 39C tox inactive, p53ts 32C kill inactive, Peg3 imprint inactive[10.9 µM] and IkB sig inh inactive.
CC1(C)CCCC(C)(C)N1CC(O)COCCOc1ccc(Br)cc1 (stereo not given) was read as p53ts 39C tox 4.47µM and p53ts 32C kill inconclusive.
Cc1cc(C)cc(C(=O)Nc2ccc(-c3nc4ncccc4o3)cc2)c1 was read as p53ts 39C tox 10µM, p53ts 32C kill inactive, Peg3 imprint inactive[10.9 µM] and IkB sig inh inconclusive.
Screening COCC(=O)/C=C1\Sc2ccccc2N1C returned p53ts 39C tox inactive, Luciferase inh inactive, p53ts 32C kill inactive, Peg3 imprint inactive and IkB sig inh inactive.
For OC(COc1ccc(Br)cc1)CN1CCOCC1 (stereo not given) the results were p53ts 39C tox inactive, Luciferase inh inactive, p53ts 32C kill inactive, Peg3 imprint inactive and IkB sig inh inactive.
For Cc1ccc(C(=O)/C=C2\NCCNC2=O)cc1 the results were p53ts 39C tox inconclusive and p53ts 32C kill 13µM.
For [ClH+][Cu][ClH+].[Cu].[OH2+]c1ccc2ccccc2c1CN1CCCCC1.[OH2+]c1ccc2ccccc2c1CN1CCCCC1 the results were Peg3 imprint inactive[10.9 µM].
`Cc1ccc2nc(-c3ccc(SCC(=O)O)nc3)[nH]c2c1` gave p53ts 39C tox inactive, Luciferase inh inactive, p53ts 32C kill inactive, Peg3 imprint inactive and IkB sig inh inactive.
`Nc1nc(CSc2ccccn2)nc(Nc2ccccc2)n1` gave p53ts 39C tox inactive, Luciferase inh 20µM, p53ts 32C kill inactive, Peg3 imprint inactive and IkB sig inh inactive.
`CNC(=O)[C@@H]1O[C@@H](n2cnc3c(N)ncnc32)[C@@H](O)[C@H]1O` gave p53ts 39C tox inactive, Luciferase inh inactive, p53ts 32C kill inactive and IkB sig inh inconclusive.
`O=C(Nc1ccc(S(=O)(=O)N(Cc2ccccc2)c2ccccc2)cc1)c1ccccc1F` gave p53ts 39C tox inactive, p53ts 32C kill inactive, Peg3 imprint inactive[10.9 µM] and IkB sig inh inconclusive.
Screening Cc1ccc(-c2nnc(SCc3ccccc3F)o2)cc1 returned p53ts 39C tox inconclusive, Luciferase inh 20µM, p53ts 32C kill inconclusive, Peg3 imprint inactive and IkB sig inh inactive.
Screening O=C(O)c1cc(-c2ccc3c(c2)OCO3)nc2ccccc12 returned p53ts 39C tox inconclusive, Luciferase inh inactive, p53ts 32C kill inconclusive, Peg3 imprint inactive and IkB sig inh inactive.
`CC(=O)c1cccc(N(C(=O)Cn2nnc3ccccc32)C(C(=O)NCc2ccccc2)c2ccc(F)cc2)c1` (stereo not given) gave p53ts 39C tox inactive, p53ts 32C kill inactive, Peg3 imprint inactive[10.9 µM] and IkB sig inh inactive.
Screening CCn1c(=O)c2cc(C(=O)NCCCN3CCN(c4ccc(F)cc4)CC3)sc2c2ccccc21 returned p53ts 39C tox inactive, p53ts 32C kill inactive, Peg3 imprint inactive[10.9 µM] and IkB sig inh inconclusive.

Bioassay records from PubChem BioAssay.
